Results published in PubChem BioAssay AID1159580 (chemical genetic matrix, 2015).
Several values for one entry are separate records, joined by “and”; a condition that tells them apart may be missing. Identical values can stand only once. Hit rate of the full screen: of about 5,500 compounds, about 2,000 (36%) were called active. Another 18% or so got no clear call; they are omitted. Cut-off read from the data, not from the text of the source: active = normalized growth mostly below about 0.91 (no sharp cut-off); inconclusive = no clear call, values can overlap the other calls; inactive = mostly above about 0.92. This is one part of the list.

Experiment: chemical genetic growth profiling, strain panel (AID 1159580);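 note: tested at 20 µM; growth read once vehicle control cultures reached saturation at 30 °C; 1 = growth at the plate median or of vehicle wells; lower values mean less growth of the strain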
Details: S. cerevisiae deletion strains, growth OD

Measured: normalized growth

NCCS
inactive: locus YAL013W, strain DEP1, hits give low values 1 | locus YAL021C, strain ccr4, hits give low values 0.977 | locus YAL026C, strain drs2, hits give low values 0.99 | locus YAL030W, strain snc1, hits give low values 1.01 | locus YAL040C, strain CLN3, hits give low values 0.985 | locus YBL061C, strain skt5, hits give low values 0.988 | locus YBR009C, strain hhf1, hits give low values 0.988 | locus YBR021W, strain FUR4, hits give low values 1 | locus YBR023C, strain chs3, hits give low values 0.987 | locus YBR171W, strain sec66, hits give low values 0.998 | locus YBR229C, strain ROT2, hits give low values 1.01 | locus YBR231C, strain swc5, hits give low values 0.991 | locus YBR279W, strain paf1, hits give low values 1 | locus YCL011C, strain gbp2, hits give low values 0.982 | locus YCL016C, strain dcc1, hits give low values 0.976 | locus YCL029C, strain bik1, hits give low values 1.02 | locus YCL061C, strain MRC1 (second series), hits give low values 1.01 | locus YCL061C, strain MRC1, hits give low values 1 | locus YCL069W, strain vba3, hits give low values 0.992 | locus YCR088W, strain abp1, hits give low values 0.994 | locus YDL005C, strain med2, hits give low values 0.981 | locus YDL035C, strain GPR1, hits give low values 1.02 | locus YDL040C, strain nat1, hits give low values 0.992 | locus YDL074C, strain BRE1, hits give low values 1.02 | locus YDL101C, strain DUN1, hits give low values 1.01 | locus YDL134C, strain PPH21, hits give low values 1.02 | locus YDL185W, strain tfp1, hits give low values 1 | locus YDL192W, strain arf1, hits give low values 1.01 | locus YDR001C, strain nth1, hits give low values 0.997 | locus YDR069C, strain doa4, hits give low values 0.988 | locus YDR101C, strain arx1, hits give low values 1 | locus YDR137W, strain rgp1, hits give low values 1 | locus YDR150W, strain NUM1, hits give low values 1.01 | locus YDR159W, strain sac3, hits give low values 0.986 | locus YDR162C, strain NBP2, hits give low values 1.01 | locus YDR195W, strain ref2 0.923 | locus YDR297W, strain sur2, hits give low values 0.999 | locus YDR318W, strain mcm21, hits give low values 1.01 | locus YDR334W, strain swr1, hits give low values 0.972 | locus YDR335W, strain msn5, hits give low values 0.991 | locus YDR363W, strain ESC2, hits give low values 1.03 | locus YDR388W, hits give low values 1.01 | locus YDR392W, strain spt3, hits give low values 0.969 | locus YDR502C, strain sam2, hits give low values 1.01 | locus YEL003W, strain gim4, hits give low values 0.986 | locus YEL037C, strain rad23, hits give low values 0.983 | locus YEL061C, strain CIN8 (second series), hits give low values 0.976 | locus YEL061C, strain CIN8, hits give low values 1.01 | locus YER002W, strain NOP16, hits give low values 0.992 | locus YER015W, strain faa2, hits give low values 0.995 | locus YER016W, strain bim1, hits give low values 1 | locus YER110C, hits give low values 1.02 | locus YER111C, strain swi4, hits give low values 0.986 | locus YER155C, strain BEM2 (second series), hits give low values 0.982 | locus YER155C, strain BEM2, hits give low values 1.01 | locus YER167W, strain BCK2, hits give low values 1.02 | locus YFR010W, strain ubp6, hits give low values 0.981 | locus YGL078C, strain dbp3, hits give low values 1.02 | locus YGL086W, strain mad1, hits give low values 1.01 | locus YGL167C, strain pmr1, hits give low values 0.982 | locus YGL173C, strain kem1, hits give low values 0.986 | locus YGL227W, strain vid30, hits give low values 0.984 | locus YGL240W, strain doc1, hits give low values 0.976 | locus YGL248W, strain PDE1, hits give low values 1.01 | locus YGL253W, strain hxk2, hits give low values 0.979 | locus YGR078C, strain PAC10, hits give low values 1.02 | locus YGR135W, strain pre9, hits give low values 1.02 | locus YGR229C, strain SMI1, hits give low values 1.01 | locus YGR252W, strain gcn5, hits give low values 1.04 | locus YHR013C, strain ard1, hits give low values 0.972 | locus YHR027C, strain rpn1, hits give low values 0.985 | locus YHR030C, strain SLT2, hits give low values 1.02 and 1.03 | locus YHR079C, strain IRE1 (second series), hits give low values 1.02 | locus YHR079C, strain IRE1, hits give low values 1.04 | locus YHR094C, strain hxt1, hits give low values 1.01 | locus YHR129C, strain ARP1, hits give low values 1.01 | locus YHR142W, strain chs7, hits give low values 0.984 | locus YHR200W, strain rpn10, hits give low values 1.02 | locus YIL066C, strain RNR3, hits give low values 1.02 | locus YIL073C, strain SPO22, hits give low values 1.02 | locus YIL125W, strain kgd1, hits give low values 1.01 | locus YIR030C, strain dcg1, hits give low values 1.03 | locus YJL092W, strain hpr5, hits give low values 0.997 | locus YJL095W, strain BCK1 (second series), hits give low values 0.996 | locus YJL095W, strain BCK1, hits give low values 1.01 and 1.02 | locus YJL115W, strain asf1, hits give low values 0.966 | locus YJL129C, strain trk1, hits give low values 0.995 | locus YJL134W, strain LCB3, hits give low values 1.01 | locus YJL154C, strain vps35, hits give low values 0.988 | locus YJL164C, strain tpk1, hits give low values 0.99 | locus YJL166W, strain qcr8, hits give low values 1 | locus YJL168C, strain set2, hits give low values 1.02 | locus YJL187C, strain SWE1 (second series), hits give low values 1.01 | locus YJL187C, strain SWE1, hits give low values 0.992 | locus YJR043C, strain POL32, hits give low values 1.01 | locus YJR066W, strain TOR1, hits give low values 0.998
